About 79,000 compounds went through this panel and 15% of them were active in at least one assay; those are over-represented in the sample as a whole. A number with no mark means an inactive call. The source made the active and inactive calls. Rule as the data show it: active = growth inhibition above about 70%; inactive = the rest.
Tests used:
[1] = NCI Yeast Anticancer Drug Screen. Data for the rad50 strain (AID 155);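 also: 0% = growth of vehicle-only cultures of the same strain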; settings: S. cerevisiae rad50 strain growth inhibition; at 50.0 µM; hits give high values
How it was run: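 Readout: growth inhibition relative to vehicle-treated cultures. Compound exposure was carried out in a genetically defined yeast strain deficient in DNA damage repair.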

[2] = NCI Yeast Anticancer Drug Screen. Data for the mec2-1 strain (AID 157); settings: S. cerevisiae mec2-1 strain, at 50.0 µM, hits give high values
How it was run: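 Test agents were screened against the mec2-1 yeast strain, with defined DNA repair or cell cycle alteration. Growth was scored as inhibition against vehicle-only controls.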

[3] = NCI Yeast Anticancer Drug Screen. Data for the sgs1 mgt1 strain (AID 161);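 also: 0% = growth of cultures given vehicle only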; settings: S. cerevisiae sgs1 mgt1 strain, at 50.0 µM, hits give high values
How it was run: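 Mutant yeast exposed to compound; growth scored against vehicle-only wells.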

[4] = NCI Yeast Anticancer Drug Screen. Data for the cln2 rad14 strain (AID 165);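 also: 0% = growth equal to vehicle treated cultures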; settings: S. cerevisiae cln2 rad14 strain, at 50.0 µM, hits give high values
How it was run: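 Growth of compound-exposed yeast (cln2 rad14 genotype) measured and expressed as inhibition relative to vehicle.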

[5] = NCI Yeast Anticancer Drug Screen. Data for the bub3 strain (AID 167); settings: S. cerevisiae bub3 mutant strain, at 50.0 µM, hits give high values
How it was run: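 Readout: yeast growth inhibition, expressed relative to vehicle-only wells. The test organism is a mutant strain from a panel with lesions in DNA repair or checkpoint genes.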

[6] = NCI Yeast Anticancer Drug Screen. Data for the mlh1 rad18 strain (AID 175); settings: S. cerevisiae mlh1 rad18 strain growth inhibition; at 50.0 µM; hits give high values
How it was run: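 In this whole-cell yeast screen, a strain with altered DNA damage repair is challenged with compound, and its growth is measured against matched vehicle-treated controls.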

SMILES	growth inhibition [1]	growth inhibition [2]	growth inhibition [3]	growth inhibition [4]	growth inhibition [5]	growth inhibition [6]
O=C(Nc1cc(C(F)(F)F)ccc1Cl)C(=O)C(C(=O)c1ccc2ccccc2c1)C1OC(=O)c2ccccc21 (stereo unspecified)	35%	24.4%	19.6%	20.3%	30.9%	55.5%
S=C(CC(=S)N1CCOCC1)N1CCOCC1	-15.1%	-1.5%	-10.5%	-14.7%	-11.7%	-1.75%
CC12CCC(C1)C(C)(C)/C2=N\O (stereo unspecified)	-16.2%	-13.8%	2.55%	4.85%	0.05%	2.65%
NC(=O)C12OC1(Cl)CCCC2(Cl)Cl (stereo unspecified)	1.05%	-27.9%	8.5%	9.05%	18%	18.2%
CC(=O)OC1CC2CCCCC21 (stereo unspecified)	10.6%	7%	-0.6%	37%	13.8%	2.3%
N=c1oc2ccccc2cc1-c1nc2ccccc2c(=O)[nH]1	-1.75%	-3.25%	4.5%	11.7%	-13.4%	17.3%
COc1ccc(C2=Nn3c(nc4sc(-c5ccccc5)cc4c3=O)SC2)cc1	-16.9%	-9.15%	-25.6%	3.55%	-8.05%	-16%
CN(C)NC1=NS(=O)(=O)c2cc3c(cc2S1)N(N(C)C)C(=O)c1cc2c(cc1N(N(C)C)C3=O)SC(NN(C)C)=NS2(=O)=O	-6.3%	-22.5%	-14.4%	2.35%	16.4%	-2.9%
Cc1ccc(Nc2nnc(-c3ccc4c(c3)OCO4)o2)c(C)c1	22.8%	1.6%	-4.4%	-2.15%	-4%	14.8%
CCCC(C)OC(=O)Nc1cccc(O)c1 (stereo unspecified)	-2.3%	-10.9%	-5.3%	-10.9%	-21.5%	-5.05%
CN(C)CN1CSC(=S)N(CN(C)C)C1	20.2%	37%	6%	-10.7%	-5%	26.4%
CC(=O)NC(=O)NC1=NCCC(=O)N1CCc1c[nH]c2ccccc12	4.35%	-29%	-6.3%	6.25%	-19.1%	7.2%
N#CC1CCCC(c2ccccc2)(C2CCCCC2)C1=O (stereo unspecified)	7.4%	13.1%	10.2%	26.4%	2.85%	-0.9%
N#CC(NCc1ccccc1)c1ccccc1 (stereo unspecified)	67.7%	43%	14.3%	-17.1%	22.2%	19.8%
C=CCSS/C=C/CS(=O)CC=C (stereo unspecified)	22.6%	54%	75.3% (active)	32%	78.3% (active)	-19.3%
CC(=O)SSC12CC3CC(CC(C3)C1)C2	-24.6%	-17.4%	-4.75%	-48.9%	0.55%	-7.7%
CCc1ccc2c(c1)C(=O)c1c(c(-c3ccccc3)c3ccccc3c1-c1ccccc1)C2=O	-5.95%	-4.5%	-6.4%	-18.1%	13.8%	8.65%
CC(C)(C)C(=O)C(Cc1ccccc1)C(=O)C(C)(C)C	2.6%	-11.8%	2.15%	16.8%	5.45%	-1.95%
Cc1c(F)cc(I)cc1[N+](=O)[O-]	-3.7%	-9.1%	-11%	6.9%	1%	-16.6%
O=C(c1nc2ccc(Cl)cc2[nH]c1=O)C(O)c1ccco1 (stereo unspecified)	-21.4%	3.2%	-20.2%	-1.4%	-24.7%	-13.2%
COc1cc(C2CC(C)(N3CCCC3)Oc3cc4c(cc32)OCO4)cc(OC)c1OC (stereo unspecified)	1.2%	-1.6%	9.5%	-47.4%	-11.8%	5.95%

SMILES	growth inhibition [1]	growth inhibition [2]	growth inhibition [3]	growth inhibition [4]	growth inhibition [5]	growth inhibition [6]
CCOC(=O)C1CSCN1C(C)=O (stereo unspecified)	-33.4%	-20.6%	-4.3%	-34.5%	-11.8%	-21.9%
CCOC(=O)c1nc2c([nH]1)c(=O)n(C)c(=O)n2C	28.8%	10.7%	2.3%	30.1%	9.8%	1.4%
FC(F)(F)C(F)(F)C(F)(F)c1nc(C(F)(F)C(F)(F)C(F)(F)F)nc(C(F)(F)C(F)(F)C(F)(F)F)n1	22.1%	-1%	31.5%	18.6%	15.1%	25.6%
O=C1CCCCCCN1	8.9%	-33.4%	1.5%	16.6%	-17.2%	12.6%
C(/C=N/NC1=NCCCCN1)=N\NC1=NCCCCN1	-6.7%	-13%	-9.05%	4.5%	-13.6%	-11.2%
CSc1c2c([nH]c(=O)c1C#N)-c1ccccc1CC2	-6.5%	-1.4%	4.85%	15.1%	-3.65%	3.95%
ClC1=CC(Cl)=C2N=C(N3CCCC3)N=C3N=C(N4CCCC4)N=C1N32	-15.2%	-5.45%	-19.7%	-10.6%	1.6%	4.55%
CCOC1C[C@H]2C[C@H]3[C@@H]4CC=C5C[C@@H](OC(C)=O)CC[C@]5(C)[C@H]4CC[C@]3(C)C2=C(C)O1 (stereo partly specified)	20.9%	12.7%	22.9%	36%	8.05%	20.6%
CN(C)S(=O)(=O)N1CCOCC1	9.3%	-6.65%	-1.15%	11.2%	-2.8%	4.8%
C/C(=N/NC(N)=O)C1c2ccccc2Cc2ccccc21	18.1%	-2.25%	4.85%	-0.3%	16.9%	-8.15%
Nc1cc(F)ccc1CC(=O)O	11.4%	23.1%	15.3%	-4.8%	11.7%	4.6%
Cc1ccc(Cl)cc1NC(=O)Nc1cccc(C(F)(F)F)c1	3.3%	25.5%	14.2%	-5.4%	37.1%	8.95%
NNc1nc2ccc([N+](=O)[O-])cc2s1	13.7%	-8.55%	-1%	-22%	-9.75%	22.2%
CCCSC(=O)Nc1ccc(Cc2ccc(NC(=O)SCCC)cc2)cc1	2.05%	-17.3%	16.6%	21.8%	16.4%	14.5%
CN(C)c1ccc(C(Cc2ccccc2)C2NC(=S)NC2=O)cc1 (stereo unspecified)	-6%	-34.5%	11.2%	11.3%	7.7%	-40.5%
O=C1CC2C3CC(Br)C4C3CC2C14 (stereo unspecified)	4.95%	-0.25%	1.75%	6.5%	7.2%	4.75%
O=C(O)c1cc(Cl)c(Cl)s1	13.2%	-20.1%	16.7%	-68.9%	-18.3%	-1.9%
CC1(C)CC2(C)CC1CC2O (stereo unspecified)	3.5%	9.6%	-1.95%	14.8%	3.85%	-25.4%
C[C@H](C(=O)C12CC3CC(CC(C3)C1)C2)[C@H](O)c1ccccc1	5.85%	4.7%	-10.8%	17%	-11.5%	-18.2%
COc1ccc(OC)c(NC(=O)C2=C(C)NC(C)=C(C(=O)Nc3cc(OC)ccc3OC)C2c2cccc([N+](=O)[O-])c2)c1	1.05%	8.65%	1.9%	-9.3%	7.5%	4.25%

Source: PubChem BioAssay (NCI)
